# According to PubChem BioAssay AID372 (MTDP, 2006):
# Screen size: about 100,000 compounds; about 770 (0.77%) were called active. What follows is part of a selection rich in actives, with near analogues and random picks from the rest. A number with no mark means an inactive call. Rule as the data show it: active = inhibition above about 50%; inactive = the rest.
# Target: Gag-Pol polyprotein (Human immunodeficiency virus type 1 group M subtype B (isolate HXB2)) (UniProt P04585)
# Test: RNase H inhibition, HIV 1 Gag Pol polyprotein, FRET biochemical assay, screening (AID 372)
# Details: HIV-1 RT RNase H, FRET RNA/DNA substrate fluorescence; at 10 µM; hits give high values
row,SMILES,inhibition
1,COc1ccc2oc(=O)c(-c3csc(Nc4ccccc4)n3)cc2c1,17%
2,CCOC(=O)c1c(NC(=O)c2cc(-c3ccc(C(C)C)cc3)nc3ccccc23)sc(C(N)=O)c1C,55% (active)
3,CCOC(=O)c1c(NC(=O)Cc2ccccc2)sc(C)c1C,0%
4,CCOC(=O)C1=C(C)N=c2s/c(=C\c3ccc(-c4ccc(C)c([N+](=O)[O-])c4)o3)c(=O)n2C1c1ccc(OC)c(OC)c1 (configuration not stated),18%
5,O=C1N=c2ccc(Br)cc2=C1c1sc(=S)n(-c2ccc(Br)cc2)c1O,15%
6,O=C(N/N=C/c1ccc(Cl)c([N+](=O)[O-])c1)c1ccccn1,11%
7,Cc1nn(CC(=O)Nc2sc3c(c2C#N)CCCC3)c(C)c1[N+](=O)[O-],8%
8,CC1=C(C(=O)OCc2ccccc2)C(c2ccc(C)s2)NC(=O)N1 (configuration not stated),55% (active)
9,Cc1ccc(-c2nc3cc(Cl)cc(Cl)c3o2)cc1N,0%
10,Cc1ccc(NC(=O)C(C)SCc2ccccc2)c(C)c1 (configuration not stated),13%
11,COc1ccc(S(=O)(=O)N(CC(=O)Nc2ccc(C(N)=O)cc2)c2ccc(C)cc2)cc1OC,4%
12,COc1ccc(C(=O)NC(=S)Nc2ccc(-c3nc4ccc(C)cc4o3)cc2)cc1,12%
13,O=C(Nc1ccc(F)cc1)Nc1nnc(CSCc2ccc(Cl)cc2)s1,26%
14,Nc1ccc(S(=O)(=O)O)c2cccc(S(=O)(=O)O)c12,6%
15,CCOc1ccc(C2=CC(=O)C(c3ccccc3)CC2)cc1 (configuration not stated),22%
16,COc1ccc(CN(CCC(c2ccccc2OC)C2CCOC(C)(C)C2)C(C)=O)cc1 (configuration not stated),17%
17,C=CCn1c(CSc2nc3ccccc3s2)nnc1SC/C=C/c1ccccc1,59% (active)
18,Brc1ccc(CN2CCN(c3ncccn3)CC2)s1,1%
19,NNC(=O)COc1ccccc1-c1ccccc1,14%
20,Cc1ccc(C(=O)Nc2ccc(Cc3ccncc3)cc2)cc1[N+](=O)[O-],5%
21,N=C1S/C(=C\c2ccc(-c3ccc(F)cc3)o2)C(=O)N1c1ccc2c(c1)OCO2,52% (active)
22,O=C(NC(=S)Nc1ccccc1[N+](=O)[O-])c1ccc(-c2ccccc2)cc1,13%
23,CCc1c(C#N)c(N)nc(SCC(=O)c2ccc(Cl)c(Cl)c2)c1C#N,14%
24,CCOc1ccc(C(=O)Nc2cccc(-c3nc4cc(C)ccc4o3)c2C)cc1Br,11%
25,CCOc1ccc(N(CC(=O)Nc2ccc(C)c(C)c2)S(C)(=O)=O)cc1,4%

row,SMILES,inhibition
1,Cc1ccc2nc(-c3ccc(Cl)c(NC(=S)NC(=O)c4ccccc4C)c3)oc2c1,42%
2,COc1cc(C(=S)N2CCCCC2)cc(Br)c1O,37%
3,CC1=NN(c2ccc(S(N)(=O)=O)cc2)C(=O)/C1=C\c1ccc(-c2ccc([N+](=O)[O-])cc2)o1,63% (active)
4,CC(=O)/C(=C(/C)O)c1ncc(-c2ccccc2)s1,12%
5,CCOc1ccc(/C=N/NC(=O)c2cc(-c3ccc4ccccc4c3)n[nH]2)cc1,14%
6,C=CCn1c(-c2nonc2NC(C)=O)nc2ccccc21,42%
7,C=CCc1cccc2cc(C(=O)Nc3ccc(NC(C)=O)cc3)c(=O)oc12,10%
8,COc1cc([N+](=O)[O-])ccc1-c1ccc(C(=O)Nc2ccc(NC(C)=O)cc2)o1,26%
9,Cc1c(OCc2c(F)cccc2Cl)ccc2c3c(c(=O)oc12)CCC3,0%
10,O=C1NC(=S)NC(=O)C1=Cc1cccn1-c1ccc(Cl)cc1,11%
11,O=C(Cc1ccccc1)Nc1ccc(C(=O)Nc2ccc(Cl)cc2Cl)cc1,59% (active)
12,COc1cc(OC)cc(C(=O)Nc2ccc3oc(-c4ccc(Cl)c(Cl)c4)nc3c2)c1,56% (active)
13,CCc1ccc(N2C(=O)NC(=O)/C(=C\c3ccc(I)o3)C2=O)cc1,11%
14,COc1ccccc1-n1c(C=C2C(=O)N(Cc3ccccc3)c3ccccc32)nc2ccccc2c1=O,9%
15,CCOc1cc(/C=C2\SC(=S)N(/N=C/c3ccc(O)c(OCC)c3)C2=O)ccc1O,20%
16,CC(=O)N/N=C/c1ccc(-c2ccc([N+](=O)[O-])cc2Br)o1,13%
17,COc1ccc(N2C(=O)/C(=C\c3ccc(OC)c(O)c3)SC2=S)cc1,4%
18,O=C(Cn1cc(/C=C2/C(=O)NC(=S)N(c3ccccc3)C2=O)c2ccccc21)Nc1ccccc1,53% (active)
19,Cc1ccc(-n2c(C)cc(/C=C3/SC(=S)NC3=O)c2C)cc1,5%
20,O=C(COc1ccc(Cl)cc1)Nc1ccc2oc(-c3ccccc3)nc2c1,16%
21,COc1cc(/C=C2\SC(N)=NC2=O)cc(Br)c1OC(=O)c1cccc2ccccc12,35%
22,CCOc1cc(CN2CCN(c3ccccn3)CC2)ccc1O,15%
23,CCOc1ccc(C(=O)Nc2cccc(-c3nc4cc(C)c(C)cc4o3)c2)cc1[N+](=O)[O-],11%
24,CCOc1cc(C(=O)Nc2ccc3c(c2)C(=O)c2ccccc2C3=O)cc(OCC)c1OCC,0%
25,C=C(C)COc1ccc2oc(-c3ccccc3)c(C(=O)OCC)c2c1,0%

row,SMILES,inhibition
1,CCOC(=O)C1=C(C)N=c2s/c(=C\c3ccc(-c4ccc(OC)cc4[N+](=O)[O-])o3)c(=O)n2C1c1ccc(SC)cc1 (configuration not stated),52% (active)
2,CCOC(=O)C1=C(c2ccccc2)S/C(=C2/C(=S)C(C)(C)N(C(C)=O)c3ccc(OC)cc32)S1,22%
3,COc1ccc(S(=O)(=O)N(CCc2ccccc2)CC(=O)NCC2CCCO2)cc1 (configuration not stated),2%
4,COc1ccc(CNC(=O)C(=O)Nc2ccccc2OC)cc1,44%
5,O=C1OC(c2ccccc2)=N/C1=C\c1ccc(F)c(Br)c1,16%
6,COc1ccc(/C=C/C(=O)c2c(-c3ccccc3)c3cc(Cl)ccc3[nH]c2=O)cc1OC,11%
7,CCc1ccccc1N/C=C(\C#N)c1nc(-c2ccc(Cl)cc2)cs1,8%
8,CCOC(=O)C(=CNc1ccc(F)c(F)c1F)C(=O)OCC,10%
9,O=CNC(NC(=S)Nc1cc(Cl)ccc1Cl)C(Cl)(Cl)Cl (configuration not stated),17%
10,CCOC(=O)C1=C(C)N=c2s/c(=C\c3ccc(-c4ccc(Cl)cc4Cl)o3)c(=O)n2C1c1ccc(C)cc1 (configuration not stated),5%
11,O=C(CCN1C(=O)c2ccccc2C1=O)N1CCN(C/C=C/c2ccccc2)CC1,5%
12,Cc1cc(I)ccc1NC(=O)c1ccccc1F,8%
13,O=C1C=CC(=NS(=O)(=O)c2ccc(F)cc2)C=C1,43%
14,COc1ccc(C2=CC(=O)C=CC2=O)cc1,75% (active)
15,CC(/C=C/c1ccco1)=N/NC(=O)COc1cccc(Cl)c1,14%
16,Cc1ccc(C(C)C)c(OCC(=O)Nc2cccc(Cl)c2C)c1,15%
17,Cc1c(Cl)cccc1-c1ccc(C(=O)Nc2ccc3oc(-c4cccnc4)nc3c2)o1,42%
18,Oc1ccc(Nc2nc3ccccc3nc2Nc2ccc(O)cc2)cc1,12%
19,Cc1ccc2nc(-c3ccc(C)c(NC(=O)/C=C/c4cccc([N+](=O)[O-])c4)c3)oc2c1,40%
20,Cc1cc(/C=C2/SC(=S)NC2=O)c(C)n1-c1ccc(Cl)cc1,2%
21,O=C1NC(=S)S/C1=C\c1ccc(O)c(O)c1,78% (active)
22,CS(=O)(=O)N(Cc1ccc(Cl)cc1)c1ccc(C(=O)N2CCOCC2)cc1,8%
23,Cc1ccc(-c2ccccc2)n1-c1cccc2cccnc12,7%
24,Cc1ccccc1CNC(=O)c1ccc(N(C)S(=O)(=O)c2ccccc2)cc1,0%
25,Cc1cccc(NC(=O)C(=O)NNC(=O)c2ccccc2C)c1,4%

row,SMILES,inhibition
1,COc1ccccc1/C=C/C(=O)c1c(-c2ccccc2)c2cc(Cl)ccc2[nH]c1=O,60% (active)
2,CCn1c(=O)sc2cccc(Cl)c21,50% (active)
3,COc1ccc(/C=C2/Sc3ccccc3C2=O)cc1,5%
4,COc1ccc(CC(=O)N2CCCc3ccccc32)cc1OC,5%
5,Cc1ccc2oc(-c3ccc(C)c(NC(=O)COc4ccccc4C)c3)nc2c1,44%
6,Cc1ccc(NC(=S)NC(=O)/C=C/c2ccccc2)cc1Cl,51% (active)
7,Clc1cccc(OCCN2CCOCC2)c1Cl,0%
8,CCOc1ccc(N(CC(=O)N2CCC(C)CC2)S(=O)(=O)c2ccccc2)cc1,8%
9,Cc1ccc(C)c(NS(=O)(=O)c2cc(Cl)ccc2Cl)c1,47%
10,CC(Nc1cc(Cl)ccc1[N+](=O)[O-])c1ccc(Br)cc1 (configuration not stated),54% (active)
11,CN(c1ccc(C(=O)Nc2ccccc2F)cc1)S(=O)(=O)c1ccccc1,9%
12,Cc1ccc2nc(NNC(=O)CCC(=O)O)nc(-c3ccccc3)c2c1,15%
13,CCOC(=O)C1=C(C)N=c2s/c(=C\c3cc(Br)c(OCc4ccccc4Cl)c(OC)c3)c(=O)n2C1c1ccccc1Cl (configuration not stated),0%
14,COc1ccc(C(N)=CC(=O)C(C)(C)C)cc1,7%
15,COc1ccc(-c2nc3cc(NC(=O)COc4ccc([N+](=O)[O-])cc4)ccc3o2)cc1,55% (active)
16,Cc1ccccc1C(=O)Nc1sc2c(c1C(=O)Nc1cccc3ccccc13)CCC2,13%
17,COC(=O)c1cccc(NC(=O)COc2ccc(Br)c(C)c2)c1,3%
18,COc1ccc(C2CC(=O)C3=C(C2)NC(C)=C(C(=O)OC2CCCC2)C3c2ccc3c(c2)OCO3)cc1 (configuration not stated),3%
19,COc1ccc(OCCOC(=O)Nc2ccc(Cl)c(Cl)c2)cc1,34%
20,COc1ccc(OC)c(C(=O)N/N=C/c2ccccn2)c1,3%
21,O=C(/C=C/c1ccc(Cl)cc1)Nc1ccc(-c2nc3ccccc3o2)c(O)c1,20%
22,COC(=O)Cn1cc(/C=C2\C(=O)NC(=S)N(c3cccc(Cl)c3)C2=O)c2ccccc21,4%
